# A number with no mark means an inactive call. Inconclusive results are not listed. Active and inactive are the calls of the source. Unless noted, the call rests on the fitted dose curve; in most records, active means well fitted curve in either direction with a large enough effect (not every such curve was filed as active); inconclusive means small, poorly fitted or top-dose-only effect, or another doubt; inactive means flat fitted curve, though single readings scatter.
# Assays:
# [1] = molecular target: Lysosomal acid glucosylceramidase (Homo sapiens) (UniProt P04062); test: Glucocerebrosidase-p2 (AID 348; in the data active means potency below about 10 µM; further: potency means the concentration at half of the fitted maximal effect); settings: purified GBA, blue fluorogenic substrate, 40 min
# Sequence of Lysosomal acid glucosylceramidase (Homo sapiens) (P04062 whole entry, looked up): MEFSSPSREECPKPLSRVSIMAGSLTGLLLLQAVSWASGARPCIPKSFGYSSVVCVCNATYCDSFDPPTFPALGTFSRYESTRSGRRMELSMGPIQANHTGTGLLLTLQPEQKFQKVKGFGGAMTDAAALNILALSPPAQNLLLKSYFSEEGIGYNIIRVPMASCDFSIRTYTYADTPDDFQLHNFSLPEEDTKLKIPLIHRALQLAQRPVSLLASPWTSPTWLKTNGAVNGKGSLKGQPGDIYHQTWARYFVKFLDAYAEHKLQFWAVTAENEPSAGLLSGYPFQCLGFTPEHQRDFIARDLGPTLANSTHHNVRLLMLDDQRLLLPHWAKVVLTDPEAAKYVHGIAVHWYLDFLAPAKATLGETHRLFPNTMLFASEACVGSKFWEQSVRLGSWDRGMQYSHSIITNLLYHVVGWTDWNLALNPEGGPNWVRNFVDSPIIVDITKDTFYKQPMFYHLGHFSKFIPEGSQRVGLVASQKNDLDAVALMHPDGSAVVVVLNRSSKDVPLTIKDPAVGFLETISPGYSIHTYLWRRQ
# Outline: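 Compounds titrated from 0.6 nM upwards against 0.2 nM enzyme in pH 5.9 citric acid/KH2PO4, taurocholate, tween-20; blue fluorogenic substrate 80 uM, 40 min room temperature, stopped and read Ex 365/Em 440 for AC50.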
# [2] = AP1 Signaling Pathway (AID 357); settings: ME-180 AP-1-bla reporter, EGF-induced, beta-lactamase ratio, 5 h; at 7.69 µM (top of the series) unless noted; further: on the % scale 0 is the no-effect control and ±100 the full control effect
# Outline: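 ME-180 cells with beta-lactamase reporter under AP-1 response element, stimulated with EC50 EGF; compounds tested in titration series, 5 h at 37 °C. CCF4 substrate added 2.5 h at room temperature; 460/530 nm emission ratio gave %activity and AC50.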
# [3] = molecular target: Cytochrome P450 1A2 (Homo sapiens) (UniProt P05177); test: p450-cyp1a2 (AID 410; calls by dose curve; further: potency means the concentration at half of the fitted maximal effect;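 on activity change, negative = inhibition: -100% = full effect of reference inhibitor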); settings: recombinant CYP1A2, luciferin-ME demethylation, luminescence; series mostly up to 11.4 µM
# Sequence of Cytochrome P450 1A2 (Homo sapiens) (P05177 whole entry, looked up): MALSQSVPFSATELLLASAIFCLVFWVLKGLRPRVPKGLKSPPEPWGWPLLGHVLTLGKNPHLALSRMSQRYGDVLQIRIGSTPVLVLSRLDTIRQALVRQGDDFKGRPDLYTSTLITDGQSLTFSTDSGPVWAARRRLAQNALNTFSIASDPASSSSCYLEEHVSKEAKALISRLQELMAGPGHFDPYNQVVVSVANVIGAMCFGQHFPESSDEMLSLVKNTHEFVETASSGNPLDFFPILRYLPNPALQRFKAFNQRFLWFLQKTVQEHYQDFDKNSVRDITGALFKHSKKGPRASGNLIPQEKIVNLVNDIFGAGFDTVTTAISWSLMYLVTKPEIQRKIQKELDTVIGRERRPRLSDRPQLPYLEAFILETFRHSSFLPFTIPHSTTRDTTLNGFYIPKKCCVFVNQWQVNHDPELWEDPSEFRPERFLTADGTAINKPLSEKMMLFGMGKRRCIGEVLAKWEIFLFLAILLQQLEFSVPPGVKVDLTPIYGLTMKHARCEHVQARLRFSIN
# Outline: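 20nM CYP1A2 with 100uM Luciferin-ME (at Km) in 100mM KPO4; compound preincubated 10 min, NADPH regeneration added, 60 min at room temperature. Luciferin quantified by luminescence after detection reagent; normalized to 57 uM furafylline.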
# [4] = Stat Signaling Pathway (AID 446); settings: ME-180 (cervical carcinoma) SIE beta-lactamase reporter, IL-6 stimulated, 5 h; at 7.69 µM (top of the series) unless noted;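 further: ME-180 cervical cancer cells given 40 pM IL-6 alongside compound; SIE-controlled beta-lactamase reporter measured as 460/530 nm FRET emission ratio; on the % scale 0 is the no-effect control and ±100 the full control effect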
# Outline: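 IL-6/STAT signaling read in ME-180 cells via an SIE beta-lactamase reporter. Stimulus was 40 pM IL-6 (its AC50) for 5 hrs, so both activation and inhibition register.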
# [5] = molecular target: Glucocorticoid receptor (Homo sapiens) (UniProt P04150); test: GR-GFP Redistribution (AID 450;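 active means compounds whose dose series gives a full or clear partial fitted curve of increased nuclear translocation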; further: potency means the concentration at half of the fitted maximal effect); settings: U2OS GR-GFP nuclear translocation, laser cytometry, 2 h
# Sequence of Glucocorticoid receptor (Homo sapiens) (P04150 whole entry, looked up, the tested form may be a part): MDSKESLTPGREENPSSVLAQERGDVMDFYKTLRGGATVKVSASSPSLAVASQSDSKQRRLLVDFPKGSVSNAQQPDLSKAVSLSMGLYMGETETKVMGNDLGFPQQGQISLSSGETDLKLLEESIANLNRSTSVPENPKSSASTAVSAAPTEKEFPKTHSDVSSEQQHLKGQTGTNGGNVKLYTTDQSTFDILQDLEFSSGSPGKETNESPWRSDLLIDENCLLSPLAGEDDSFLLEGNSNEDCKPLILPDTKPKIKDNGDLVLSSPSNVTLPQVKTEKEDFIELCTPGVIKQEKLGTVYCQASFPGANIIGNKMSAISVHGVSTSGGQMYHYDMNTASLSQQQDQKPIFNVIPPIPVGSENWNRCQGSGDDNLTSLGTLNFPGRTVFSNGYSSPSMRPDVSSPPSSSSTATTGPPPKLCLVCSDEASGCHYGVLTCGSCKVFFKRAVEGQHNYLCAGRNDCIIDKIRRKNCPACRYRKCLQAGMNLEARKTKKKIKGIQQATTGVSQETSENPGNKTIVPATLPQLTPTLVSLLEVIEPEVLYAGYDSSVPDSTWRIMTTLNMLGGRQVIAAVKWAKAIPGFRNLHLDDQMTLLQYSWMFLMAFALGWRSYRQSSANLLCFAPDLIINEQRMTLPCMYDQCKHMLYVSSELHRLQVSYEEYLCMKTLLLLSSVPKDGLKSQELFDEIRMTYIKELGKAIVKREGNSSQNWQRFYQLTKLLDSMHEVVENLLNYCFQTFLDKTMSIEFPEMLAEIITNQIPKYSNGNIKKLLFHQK
# [6] = molecular target: Glucocorticoid receptor (Homo sapiens) (UniProt P04150); test: GR-EFC Redistribution (AID 451; calls by dose curve; further: potency means the concentration at half of the fitted maximal effect); settings: CHO-K1 GR-EFC translocation, beta-gal luminescence, 2 h
# Outline: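 Translocation of GR-ED fusion to nuclear EA restores b-gal, read by luminescence after 1 h room-temperature detection. Engineered CHO-K1 biosensor cells, 1,000/well, exposed 2 h at 37 C to titrations up to 46 uM final.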
# [7] = molecular target: Mitogen-activated protein kinase 10 (Mus musculus) (UniProt Q61831); test: JNK3 AlphaScreen Assay (AID 530); settings: JNK3 lysate, c-Jun phosphorylation; series mostly up to 11.4 µM;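 further: kinase came from lysate of stimulated human HepG2 cells; signal reports phosphorylation of biotinylated GST-cJun 1-79 at Ser73 with 10 µM ATP; on the % scale 0 is the no-effect control and ±100 the full control effect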
# Outline: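 Compound titrations were preincubated 15 minutes at room temperature with substrate, antibody and pre-activated JNK3-containing HepG2 lysate. Reactions were started with 10 uM ATP and stopped with EDTA-containing bead buffer for AlphaScreen detection.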
# [8] = molecular target: 3',5'-cyclic-AMP phosphodiesterase 4B (Homo sapiens) (UniProt Q07343); test: qHTS Assay for Inhibitors of PDE-IV (AID 607; active means well fitted activation curve with a large enough effect in the main read-out, with a control signal flat, not every such curve was filed as active; further: % of control where 0% means no effect); settings: HEK293 ACTOne CNG channel cells, membrane potential fluorescence; series mostly up to 22.9 µM
# Sequence of 3',5'-cyclic-AMP phosphodiesterase 4B (Homo sapiens) (Q07343 whole entry, looked up): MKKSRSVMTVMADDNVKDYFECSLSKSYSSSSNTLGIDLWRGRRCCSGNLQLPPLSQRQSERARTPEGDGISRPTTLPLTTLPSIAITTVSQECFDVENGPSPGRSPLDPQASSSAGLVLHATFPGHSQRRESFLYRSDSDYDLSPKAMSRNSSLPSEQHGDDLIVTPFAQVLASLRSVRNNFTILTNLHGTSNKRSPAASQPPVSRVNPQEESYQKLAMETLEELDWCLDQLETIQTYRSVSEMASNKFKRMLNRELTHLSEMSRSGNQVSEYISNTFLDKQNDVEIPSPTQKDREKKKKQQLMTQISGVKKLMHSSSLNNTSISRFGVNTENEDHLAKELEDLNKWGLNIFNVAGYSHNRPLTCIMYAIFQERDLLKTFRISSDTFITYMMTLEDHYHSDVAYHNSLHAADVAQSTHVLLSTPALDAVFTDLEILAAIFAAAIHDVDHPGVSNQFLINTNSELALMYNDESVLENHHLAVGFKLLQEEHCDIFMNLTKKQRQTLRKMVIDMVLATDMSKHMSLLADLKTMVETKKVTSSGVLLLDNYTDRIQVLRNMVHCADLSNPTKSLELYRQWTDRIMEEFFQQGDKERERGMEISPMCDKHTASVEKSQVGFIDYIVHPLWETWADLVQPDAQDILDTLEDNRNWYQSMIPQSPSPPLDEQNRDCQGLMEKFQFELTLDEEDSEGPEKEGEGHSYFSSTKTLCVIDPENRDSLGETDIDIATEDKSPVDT
# Outline: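 Live HEK293 cells with a modified cyclic nucleotide-gated (CNG) channel report intracellular cAMP via membrane-potential dye fluorescence (ex 535/em 590 nm). Endogenous PDE-IV was targeted. Compounds were tested at up to 22.9 uM final; RO 20-1724 100 uM served as control.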
# [9] = molecular target: Cytochrome P450 2C9 (Homo sapiens) (UniProt P11712); test: qHTS Assay for Inhibitors and Substrates of Cytochrome P450 2C9 (AID 883; active means well fitted curve in the direction sought with a large enough effect; an effect the other way counts as inactive or inconclusive; further: nearly all actives have a fitted effect of over 60% in size; further: potency means the concentration at half of the fitted maximal effect; on activity change, negative = inhibition: on the % scale 0 is the no-effect control and ±100 the full control effect); settings: recombinant CYP2C9, luciferin-H luminescence, 60 min; series mostly up to 11.4 µM
# Sequence of Cytochrome P450 2C9 (Homo sapiens) (P11712 whole entry, looked up): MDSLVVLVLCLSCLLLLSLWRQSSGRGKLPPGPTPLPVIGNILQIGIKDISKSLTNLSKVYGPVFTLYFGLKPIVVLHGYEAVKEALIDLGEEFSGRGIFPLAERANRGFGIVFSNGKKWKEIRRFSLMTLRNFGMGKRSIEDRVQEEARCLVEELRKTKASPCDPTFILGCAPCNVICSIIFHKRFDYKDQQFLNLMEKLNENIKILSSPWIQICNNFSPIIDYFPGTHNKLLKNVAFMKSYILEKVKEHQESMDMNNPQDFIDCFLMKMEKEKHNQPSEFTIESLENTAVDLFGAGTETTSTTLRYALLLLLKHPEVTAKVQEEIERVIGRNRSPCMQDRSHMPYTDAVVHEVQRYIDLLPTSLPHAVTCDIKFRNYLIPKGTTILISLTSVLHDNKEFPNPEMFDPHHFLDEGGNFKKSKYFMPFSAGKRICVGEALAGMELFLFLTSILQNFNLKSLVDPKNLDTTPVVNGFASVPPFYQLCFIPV
# Outline: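 Luminescent read-out of deoxyluciferin hydroxylation, normalized to 57uM sulphaphenazole (AC100). Reaction: 10nM enzyme, 100uM Luciferin-H (equal to KM), 25mM KPO4, 10 min compound preincubation, then 60 min with NADPH regeneration, both at 37C.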
# [10] = molecular target: Cytochrome P450 3A4 (Homo sapiens) (UniProt P08684); test: qHTS Assay for Inhibitors and Substrates of Cytochrome P450 3A4 (AID 884; active means well fitted curve in the direction sought with a large enough effect; an effect the other way counts as inactive or inconclusive; further: nearly all actives have a fitted effect of over 50% in size; further: potency means the concentration at half of the fitted maximal effect); settings: recombinant CYP3A4, Luciferin-PPXE luminescence; series mostly up to 57.1 µM
# Sequence of Cytochrome P450 3A4 (Homo sapiens) (P08684 whole entry, looked up): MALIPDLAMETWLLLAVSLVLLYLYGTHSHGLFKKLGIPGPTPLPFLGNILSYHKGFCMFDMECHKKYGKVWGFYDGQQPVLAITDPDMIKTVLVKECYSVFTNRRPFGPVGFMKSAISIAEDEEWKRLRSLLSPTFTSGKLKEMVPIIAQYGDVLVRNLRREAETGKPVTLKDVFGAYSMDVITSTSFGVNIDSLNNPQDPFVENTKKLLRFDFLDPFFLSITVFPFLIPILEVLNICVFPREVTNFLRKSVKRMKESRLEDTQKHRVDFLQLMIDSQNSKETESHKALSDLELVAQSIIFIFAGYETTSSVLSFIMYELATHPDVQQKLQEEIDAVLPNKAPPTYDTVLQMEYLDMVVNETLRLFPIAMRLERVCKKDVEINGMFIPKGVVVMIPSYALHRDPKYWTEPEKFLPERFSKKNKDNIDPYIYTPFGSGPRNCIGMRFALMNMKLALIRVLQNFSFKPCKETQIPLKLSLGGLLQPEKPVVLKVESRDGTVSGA
# Outline: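 20 nM human CYP3A4 with 25 uM Luciferin-PPXE (at KM) in 200 mM KPO4, preincubated 10 min with compound; NADPH regeneration started a 60 min RT reaction. Luciferin detected by luminescence, normalized to 57 uM ketoconazole as full inhibition.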
# [11] = molecular target: Cytochrome P450 3A4 (Homo sapiens) (UniProt P08684); test: qHTS Assay for Activators of Cytochrome P450 3A4 (AID 885; active means well fitted curve in the direction sought with a large enough effect; an effect the other way counts as inactive or inconclusive; further: nearly all actives have a fitted effect of over 65% in size); settings: recombinant CYP3A4, Luciferin-PPXE luminescence, 60 min; series mostly up to 11.4 µM
# Outline: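 Quantitative HTS format: compounds preincubated with 20nM human CYP3A4 and Luciferin-PPXE substrate at KM, reaction started by NADPH regeneration, stopped after 60 min, luciferase luminescence read 20 min later.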
# [12] = molecular target: Cytochrome P450 2C19 (Homo sapiens) (UniProt P33261); test: qHTS Assay for Inhibitors and Substrates of Cytochrome P450 2C19 (AID 899; active means well fitted curve in the direction sought with a large enough effect; an effect the other way counts as inactive or inconclusive; further: nearly all actives have a fitted effect of over 60% in size; further: potency means the concentration at half of the fitted maximal effect); settings: recombinant CYP2C19, luciferin-H EGE luminescence; series mostly up to 11.4 µM
# Sequence of Cytochrome P450 2C19 (Homo sapiens) (P33261 whole entry, looked up): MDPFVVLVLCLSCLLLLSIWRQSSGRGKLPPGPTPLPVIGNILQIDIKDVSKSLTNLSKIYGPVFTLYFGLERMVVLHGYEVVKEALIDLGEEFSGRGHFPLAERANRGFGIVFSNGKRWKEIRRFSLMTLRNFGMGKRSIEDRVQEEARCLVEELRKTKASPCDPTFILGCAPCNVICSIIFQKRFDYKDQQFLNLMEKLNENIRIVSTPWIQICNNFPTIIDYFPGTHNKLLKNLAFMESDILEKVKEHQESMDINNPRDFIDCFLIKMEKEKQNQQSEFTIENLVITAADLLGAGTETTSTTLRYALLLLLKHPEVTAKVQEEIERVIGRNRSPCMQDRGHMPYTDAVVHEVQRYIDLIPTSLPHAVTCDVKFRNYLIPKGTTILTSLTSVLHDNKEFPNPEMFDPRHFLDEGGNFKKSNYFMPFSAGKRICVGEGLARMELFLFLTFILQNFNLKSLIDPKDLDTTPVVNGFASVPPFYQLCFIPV
# Outline: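 Luminescence readout of luciferin formed from 10uM Luciferin-H EGE (KM level) by 5 nM CYP2C19 in 50mM KPO4. 60 min NADPH-driven reaction at 37C after 10 min compound preincubation; data scaled to 57uM ketoconazole inhibition.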
# [13] = molecular target: Cytochrome P450 2D6 (Homo sapiens) (UniProt P10635); test: qHTS Assay for Inhibitors and Substrates of Cytochrome P450 2D6 (AID 891; active means well fitted curve in the direction sought with a large enough effect; an effect the other way counts as inactive or inconclusive; further: potency means the concentration at half of the fitted maximal effect; nearly all actives have a fitted effect of over 60% in size); settings: recombinant CYP2D6, luciferin-ME EGE luminescence; series mostly up to 11.4 µM
# Sequence of Cytochrome P450 2D6 (Homo sapiens) (P10635 whole entry, looked up): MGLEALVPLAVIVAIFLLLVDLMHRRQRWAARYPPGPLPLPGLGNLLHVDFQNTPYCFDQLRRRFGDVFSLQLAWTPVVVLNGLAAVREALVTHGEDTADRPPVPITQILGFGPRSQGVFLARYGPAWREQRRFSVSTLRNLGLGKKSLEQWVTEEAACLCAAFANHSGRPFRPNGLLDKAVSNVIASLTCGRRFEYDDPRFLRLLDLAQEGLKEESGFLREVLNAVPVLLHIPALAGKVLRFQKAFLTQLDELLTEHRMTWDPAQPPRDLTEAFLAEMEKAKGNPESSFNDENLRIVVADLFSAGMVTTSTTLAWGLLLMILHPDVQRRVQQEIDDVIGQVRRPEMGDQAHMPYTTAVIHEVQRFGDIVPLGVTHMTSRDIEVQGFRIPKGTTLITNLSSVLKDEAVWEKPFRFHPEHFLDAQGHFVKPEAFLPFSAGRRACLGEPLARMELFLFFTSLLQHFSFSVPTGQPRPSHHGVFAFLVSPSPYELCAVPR
# Outline: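 Human CYP2D6 (5 nM) with 30 uM Luciferin-ME EGE (at Km) in 100 mM KPO4, compound preincubated 10 min, then NADPH regeneration system for 60 min at room temperature. Luciferin read by luminescence; normalized to 1.43 uM quinidine.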
Compound,Potency [1],"activity change, negative = inhibition [2] [%]",Potency [3],"activity, negative = inhibition [4] [%]",Potency [5] [µM],Potency [6] [µM],Potency [7],Potency [8],Potency [9],Potency [10],Potency [11],Potency [12],Potency [13],"activity change, negative = inhibition [3]","activity change, negative = inhibition [10]"
Cc1cc(O)c(C(C)C)cc1N=Cc1ccccc1O,> 11.4 µM,7.1,1.58 µM (active),-2.05,> 46,> 9.22,inactive,inactive,0.631 µM (active),3.16 µM (active),inactive,0.398 µM (active),–,–,–
N=c1sc2ccccc2n1CCS (tested in a mixture with another compound),4.5 µM (active),6.12,1 µM (active),-20,> 46,> 9.22,inactive,inactive,–,–,inactive,1.58 µM (active),–,–,–
Cc1ccc(C(=N)c2ccccc2Cc2cccc3ccccc23)c2ccccc12,> 11.4 µM,-3.34,1 µM (active),13.8,> 46,> 9.22,inactive,inactive,–,3.98 µM (active),inactive,1.26 µM (active),–,–,–
CN1CCc2ccccc2[C@@H]1Cc1ccccc1NC(=O)c1sc2ccccc2c1Cl,> 11.4 µM,-4.19,5.01 µM (active),4.41,> 46,> 9.22,inactive,inactive,–,–,inactive,2.51 µM (active),0.0794 µM (active),–,–
CC1(C)N=C(N)N=C(N)N1c1cccc(CSc2ccccc2)c1,> 11.4 µM,-4.06,–,2.13,> 46,> 9.22,inactive,inactive,–,–,–,–,0.251 µM (active),-17.2% [at 2.29 µM],–
O=C(O)C(=Cc1ccc(-c2ccccc2)cc1)C(=O)O,> 11.4 µM,-9.3,0.794 µM (active),-12.1,> 46,> 9.22,inactive,inactive,inactive,–,–,inactive,–,–,-41.1% [at 11.4 µM]
Cc1ccc(C2=C(Cl)C(=O)C(c3ccc(C)cc3)=C(Cl)C2=O)cc1,> 11.4 µM,4.65,–,-13.6,> 46,> 9.22,inactive,inactive,1.58 µM (active),–,–,–,–,-16.9% [at 2.29 µM],–
Cc1ccc(N[C@H](c2ccccc2)c2ccc3cccnc3c2O)cc1,> 11.4 µM,-6.67,–,3.71,> 46,> 9.22,inactive,inactive,–,–,inactive,–,–,-24.5% [at 2.29 µM],–
COc1ccc2c(Cc3c4ccccc4cc4ccccc34)cncc2c1O,> 11.4 µM,9.25,0.126 µM (active),-0.764,> 46,> 9.22,inactive,inactive,inactive,–,inactive,2.51 µM (active),–,–,–
CN1CCN(CC(=O)N2c3ccccc3Sc3cc4ccccc4cc32)CC1,> 11.4 µM,12.2,–,-5.37,> 46,> 9.22,inactive,inactive,–,–,inactive,–,–,-21.6% [at 2.29 µM],–
COc1ccc(Cc2ccccc2C(=O)O)c2ccccc12,> 11.4 µM,-1.93,–,-28.9,> 46,> 9.22,inactive,inactive,3.98 µM (active),–,–,–,–,2.8% [at 2.29 µM],–
Cc1cc(Cl)nc2ccc(Cc3ccc4nc(Cl)cc(C)c4c3)cc12,> 11.4 µM,-7.81,–,-4.37,> 46,> 9.22,inactive,inactive,–,3.16 µM (active),inactive,0.501 µM (active),–,-13.2% [at 2.29 µM],–

# Source: PubChem BioAssay (NCATS)
